Structures are written as SMILES. The panel holds about 83,000 compounds, 20% with a hit somewhere; the sample as a whole holds those more often.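 Compound tested at a single concentration for 48 hours in 96-well plates; a percent growth value below 10 was scored as active.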 Values without a mark were called inactive. The source made the active and inactive calls.

Test systems include NCI-H23 lung; NCI-H226 lung; NCI-H322M lung; HOP-62 NSCLC; NCI-H522 lung; A549/ATCC NSCLC; 786-0 renal; COLO 205 colon; DU-145 prostate; K-562 leukemia; MALME-3M melanoma; MDA-MB-231 breast; RXF 393 renal; SF-268 CNS; SF-295 CNS; SF-539 CNS; UACC-257 melanoma; M14 melanoma; NCI-H460 lung; HOP-92 NSCLC.
Common to all, as to test: NCI-60 one-dose screen, 48 h (100 = growth as untreated, 0 = no growth, -100 = all killed)
Holding throughout (conditions): 10 µM unless noted

In the case of `CC(C)(c1ccccc1)c1cc(O)c(C(C)(C)c2ccccc2)cc1O`, the growth was 38% in the assay on NCI-H23 lung; 43.2% with NCI-H226 lung; 59.7% in the assay on NCI-H322M lung; 63% in the assay with HOP-62 NSCLC; -2.05% (active) with NCI-H522 lung; 28.5% in the assay with A549/ATCC NSCLC. The growth is 30.5% with 786-0 renal; 17% in the assay with COLO 205 colon; 63.3% with DU-145 prostate; 13% in the assay on K-562 leukemia; 48.5% in the assay on MALME-3M melanoma; -1.39% (active) with MDA-MB-231 breast. Further, the growth with RXF 393 renal was 63.4%; with SF-268 CNS it was 38.7%; in the assay on SF-295 CNS, 25%; in the assay with SF-539 CNS, 50.4%; with UACC-257 melanoma, 11.3%.
For `O=C(CSc1nc2c(n1Nc1ccccc1)-c1ccccc1SC2)Nc1nccs1`, the growth is 91.2% with NCI-H23 lung; 93.6% in the assay with NCI-H226 lung; 99.7% in the assay with NCI-H322M lung; 101% with HOP-62 NSCLC; 95.2% in the assay on NCI-H522 lung; 96.6% with A549/ATCC NSCLC. The growth is 96.8% with 786-0 renal; 121% with COLO 205 colon; 105% in the assay on DU-145 prostate; 84.8% in the assay on K-562 leukemia; 101% in the assay on MALME-3M melanoma; 88.7% with MDA-MB-231 breast. Also, the growth in the assay on RXF 393 renal is 102%; with SF-268 CNS it was 96.2%; with SF-295 CNS it was 122%; in the assay on SF-539 CNS, 97.2%; in the assay on UACC-257 melanoma, 108%.
For `NC(N)=N/N=C/c1cccc(Cl)c1Cl`, the growth in the assay on NCI-H23 lung is 86.9%; in the assay with NCI-H226 lung, 84.8%; in the assay with NCI-H322M lung, 96.9%; in the assay with HOP-62 NSCLC, 82.5%; in the assay on NCI-H522 lung, 80.8%; with A549/ATCC NSCLC, 87.9%. For the same molecule, the growth is 83.6% in the assay with 786-0 renal; -33.1% (active) with COLO 205 colon; 69.3% with DU-145 prostate; 4.22% (active) with K-562 leukemia; 94.9% with MALME-3M melanoma; 81.6% with MDA-MB-231 breast. In addition, the growth in the assay on RXF 393 renal is 81.3%; in the assay on SF-268 CNS, 69.5%; in the assay with SF-295 CNS, 109%; in the assay with SF-539 CNS it was 96.4%; in the assay with UACC-257 melanoma, 70.1%; with M14 melanoma, 62.7%.
Consider `O=C1CCCN1C(O)CCN(Cc1ccccc1)Cc1ccc(Cl)cc1` (stereo not given), for which the growth in the assay on NCI-H23 lung is 103%; in the assay with NCI-H226 lung, 105%; in the assay with NCI-H322M lung, 95.5%; in the assay on HOP-62 NSCLC, 104%; in the assay with A549/ATCC NSCLC it was 103%; in the assay with 786-0 renal, 95.7%. In addition, the growth with COLO 205 colon is 124%; in the assay on DU-145 prostate, 110%; in the assay on MALME-3M melanoma, 109%; in the assay with MDA-MB-231 breast, 112%; in the assay on RXF 393 renal, 123%; in the assay on SF-268 CNS, 105%. Also, the growth is 94.2% in the assay on SF-295 CNS, 114% with SF-539 CNS, 106% in the assay on UACC-257 melanoma and 99.9% with M14 melanoma.
As for `COc1ccc(/C(C)=N/NC(=O)CSc2nc3ccccc3c(=O)n2CCc2ccc(S(N)(=O)=O)cc2)cc1`, the growth in the assay on NCI-H23 lung is 29.9%; with NCI-H226 lung, 49%; with NCI-H322M lung, 32.3%; in the assay on HOP-62 NSCLC, -0.117% (active); in the assay on NCI-H522 lung it was 9.28% (active); with A549/ATCC NSCLC, -26.9% (active). For the same molecule, the growth was -68.1% (active) in the assay on 786-0 renal; 33.5% with COLO 205 colon; 1.74% (active) in the assay with DU-145 prostate; 30.4% with K-562 leukemia; -21.4% (active) with MALME-3M melanoma; -10.9% (active) in the assay on MDA-MB-231 breast. In addition, the growth in the assay with RXF 393 renal was 29.7%; with SF-268 CNS, 28.3%; in the assay with SF-295 CNS it was 28.5%; in the assay with SF-539 CNS, 14.4%; in the assay on UACC-257 melanoma it was 25.9%; in the assay on M14 melanoma, 38.4%.
Take `COc1ccc(-c2cc(C(=O)Nc3ccc(C)cc3)nc3[nH]c(=O)sc23)cc1`: the growth is 75.4% in the assay with NCI-H23 lung; 80.1% in the assay with NCI-H226 lung; 78.5% with NCI-H322M lung; 84.7% in the assay with HOP-62 NSCLC; 24.3% in the assay on NCI-H522 lung; 50.6% in the assay on A549/ATCC NSCLC. Also, the growth with 786-0 renal was 65.2%; in the assay with COLO 205 colon, 78.8%; in the assay with DU-145 prostate it was 89.6%; with K-562 leukemia, 61.9%; with MALME-3M melanoma, 73.3%; in the assay on MDA-MB-231 breast it was 86.3%. Also, the growth in the assay on RXF 393 renal is 85.8%; with SF-268 CNS it was 88.7%; with SF-295 CNS, 70.7%; in the assay with SF-539 CNS, 75.6%; in the assay on UACC-257 melanoma, 51.4%; in the assay with M14 melanoma it was 70.8%.
With `CN1CCCN(CCNc2nccc(-c3c(-c4cccc(O)c4)nc4sccn34)n2)S1(=O)=O`, the growth with NCI-H23 lung is 67.1%; with NCI-H226 lung it was 72.4%; in the assay on NCI-H322M lung, 47.9%; with HOP-62 NSCLC, 84.4%; in the assay with NCI-H522 lung, 59.3%; with A549/ATCC NSCLC, 45.8%. Also, the growth in the assay on 786-0 renal is 42.2%; in the assay with COLO 205 colon, 29.3%; in the assay with DU-145 prostate, 54.7%; in the assay on MALME-3M melanoma, 9.87% (active); with MDA-MB-231 breast, 44.9%; in the assay on RXF 393 renal it was 41.3%. For the same molecule, the growth with SF-268 CNS is 71.5%; in the assay on SF-295 CNS it was 57.8%; in the assay with SF-539 CNS, 57.8%; with UACC-257 melanoma it was 36.8%; in the assay with M14 melanoma, -0.122% (active).
Regarding `CCN(CC)CC(=O)Nc1c(C)cc(C(=O)NN)cc1C`, the growth in the assay on NCI-H23 lung was 94.8%; with NCI-H226 lung it was 99.7%; with NCI-H322M lung, 89.1%; in the assay on HOP-62 NSCLC, 88.5%; in the assay on NCI-H522 lung it was 105%; in the assay on A549/ATCC NSCLC, 106%. Further, the growth in the assay on 786-0 renal was 106%; with COLO 205 colon it was 95.4%; with DU-145 prostate it was 96.8%; with K-562 leukemia, 94.9%; in the assay with MALME-3M melanoma it was 73.9%; in the assay on MDA-MB-231 breast it was 103%. The growth in the assay with RXF 393 renal is 110%; with SF-268 CNS, 93.9%; in the assay on SF-295 CNS it was 105%; in the assay on SF-539 CNS, 100%; in the assay on UACC-257 melanoma it was 100%; in the assay with M14 melanoma, 96.2%.
As for `N=C(N)c1ccc(-c2ccc(-c3cccs3)s2)cc1F`, the growth was -62.8% (active) in the assay on NCI-H23 lung; -65.6% (active) in the assay with NCI-H226 lung; -92.4% (active) in the assay on NCI-H322M lung; -57.4% (active) with NCI-H460 lung; -62% (active) with HOP-92 NSCLC; -86% (active) with 786-0 renal. For the same molecule, the growth in the assay with COLO 205 colon was -87.1% (active); in the assay on DU-145 prostate, -77.4% (active); in the assay with K-562 leukemia, -6.25% (active); with MALME-3M melanoma it was -73.4% (active); in the assay on MDA-MB-231 breast, -74.1% (active); in the assay with RXF 393 renal, -92.6% (active). Further, the growth is -77.1% (active) with SF-268 CNS, -71.2% (active) in the assay on SF-295 CNS, -93.9% (active) with SF-539 CNS and -78.3% (active) with M14 melanoma.

Source of the values: PubChem BioAssay (NCI).
